# Tb PFK inh-1: qHTS Assay to Find Inhibitors of T. brucei phosphofructokinase; T. brucei PFK, ADP-Glo luminescence; actives 0.17% (n = 330,000); Potency, µM (highest dose often 57.5 µM), for the others: at the highest dose activity, negative = inhibition, usual class: inhibitors; ATP-dependent 6-phosphofructokinase (Trypanosoma brucei brucei), O15648;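 also: potency is read from the fitted curve at half-maximal effect; 0% = uninhibited 1x PFK enzyme wells and -100% = no-enzyme wells; nearly all actives have a fitted effect of over 60% in size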
# Target sequence (O15648 whole entry, looked up): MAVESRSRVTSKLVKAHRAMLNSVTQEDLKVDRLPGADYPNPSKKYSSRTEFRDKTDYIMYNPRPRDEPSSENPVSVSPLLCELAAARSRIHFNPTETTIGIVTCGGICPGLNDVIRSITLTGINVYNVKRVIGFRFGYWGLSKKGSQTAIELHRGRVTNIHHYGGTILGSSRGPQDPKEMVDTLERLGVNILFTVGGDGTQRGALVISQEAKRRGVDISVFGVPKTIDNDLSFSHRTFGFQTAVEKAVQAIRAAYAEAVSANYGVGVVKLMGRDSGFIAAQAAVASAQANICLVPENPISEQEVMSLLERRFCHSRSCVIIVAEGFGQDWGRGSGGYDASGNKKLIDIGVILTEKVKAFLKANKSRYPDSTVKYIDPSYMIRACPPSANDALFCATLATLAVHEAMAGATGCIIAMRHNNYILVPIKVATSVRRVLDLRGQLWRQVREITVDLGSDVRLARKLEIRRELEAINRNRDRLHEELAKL
#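 In TEA buffer at pH 8.0 with 5 mM MgCl2, enzyme (1.25 nM) converted F6P (0.5 mM) and ATP (0.1 mM) for 45 min at room temperature. ADP product was read by luciferase luminescence.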
# CCT chaperon mod: High-Throughput Screening for Modulators of Cytosolic Chaperonin Activity; activity change, % (test concentration not listed), hits read low; actives 0.3% (n = 360,000); purified chaperonin ATPase assay, HTRF ADP detection, 30 min; AID 651819, 2012; in the data active = activity change below about -30%; also: % is scaled to controls: 0 for no effect and ±100 for the full control effect
#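 TRiC (40 or 20 nM final, by batch activity) in 30 mM Tris pH 7.4, 100 mM KCl, 5 mM MgCl2, 1 mM DTT was treated with compound at 76 uM single dose, then 10 uM ATP, 30 min at 37 °C. ADP was read by HTRF Transcreener.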
# TCR act: Activators of T cell receptors: qHTS campaign; primary human leukocytes, anti-CD3, IL-2 HTRF, 48 h; Potency, µM (titrated, usually from 9.22 µM), inactives show at the highest dose activation of IL-2 secretion, usual class: activators; 330,000 tested, under 10 active; AID 504894, 2011; also: % of control where 0% means no effect
#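 1) Mix primary human leukocytes, a-CD3 beads and compound. 2) Incubate 48 hr. 3) Add HTRF IL-2 reagents (a-IL-2-K, a-IL-2-d2).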
# Chronic BCR inh: qHTS Assay to Find Inhibitors of Chronic Active B-Cell Receptor Signaling; ABC-DLBCL IkBa-CBG/CBR reporter, luminescence ratio, 4 h; Potency, µM (doses to about 46.1 µM), for the others: at the highest dose activity change, negative = inhibition, most hits filed as inhibitors; actives 0.05% (n = 340,000); active = well fitted inhibition curve with a large enough effect in the signal ratio, with a control signal flat, not every such curve was filed as active; inconclusive = small, poorly fitted or top-dose-only effect, or effect the other way, or a change in a side signal; the % refers to the signal ratio;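 also: potency is read from the fitted curve at half-maximal effect; plate controls were basal doxycycline-induced cells for no effect and cells given 10 µM MG132 for full effect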
#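 TMD8 human ABC-DLBCL cells with doxycycline-inducible IκBα–green luciferase fusion and unfused red luciferase, in 0.5% FBS medium; compounds up to 46 uM, 4 h at 37C. Green/red luminescence ratio, filter-overlap corrected, fitted to concentration-response curves.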
# ASM inhibitor: Inhibitors of Secretory Acid Sphingomyelinase (S-ASM): qHTS; Sphingomyelin phosphodiesterase (Homo sapiens), P17405; placental ASM, HMU-PC fluorogenic substrate, 60 min; Potency, µM (top dose mostly 57.5 µM), inactives show top-dose activity change, negative = inhibition, actives largely listed as inhibitors; actives 0.006% (n = 340,000); AID 504937, 2011; also: potency is read from the fitted curve at half-maximal effect
#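 HMU-PC0 cleavage (9 uM final) by human placental ASM, 60 min at 37 °C following 10 min compound exposure at RT; stopped at pH 10, fluorescence Ex 386/Em 447 nm.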
# TbPFK ATP: Tb PFK orthogonal confirmatory assay using ATP depletion (Kinase-Glo Plus) as an alternative measure of Tb PFK activity: Hit Validation; shares compounds with Tb PFK inh-1; Potency, µM (series often up to 57.5 µM), for inactives: top-dose inhibition; actives 47% (n = 1,100); AID 504636, 2011; Tb PFK enzyme, ATP depletion, Kinase-Glo Plus luminescence; calls by dose curve; also: potency is read from the fitted curve at half-maximal effect; nearly all actives have a fitted effect of over 60% in size
# Tb PFK inh-2: Inhibitors of T. brucei phosphofructokinase: Hit Validation | actives 41% (n = 1,100) | Potency, µM (series often up to 57.5 µM), without a hit: at the top dose activity change, negative = inhibition, most hits filed as inhibitors | AID 504637, 2011 | shares compounds with Tb PFK inh-1 | purified T. brucei PFK, ADP-Glo luminescence, 45 min;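 also: potency is read from the fitted curve at half-maximal effect; plate controls were full PFK enzyme control for no effect and no enzyme control for full effect; nearly all actives have a fitted effect of over 60% in size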
# * hit, by the source's call; i = inactive; ? = inconclusive; / = no result shown; [ ] = dose if it differs, or a comment. This is a sample that favours compounds with a hit; in the whole collection about 0.49% have one here. Unless noted, calls follow the shape of the dose curve; as a rule, active = well fitted curve in the direction sought with a large enough effect; inconclusive = small, poorly fitted or top-dose-only effect, or another doubt; inactive = no such curve, though single readings can be large; an effect the other way counts as inactive or inconclusive.
SMILES,Tb PFK inh-1,CCT chaperon mod,TCR act,Chronic BCR inh,ASM inhibitor,TbPFK ATP,Tb PFK inh-2
Cc1cccc(C)c1-n1nnnc1C(C1CC1)N1CCC2(CC1)C(=O)NCN2c1ccccc1 (stereo not drawn),/,-1.2,/,/,/,/,/
O=C1C(SCCO)=C(SCCO)C(=O)c2ccccc21,9.53µM*,-0.1,1.7%,?,-0.5%,0.601µM*,?
O=C1C(Cl)=C(N2CCCCC2)C(=O)N1c1ccccc1,?,-1.2,1.2%,0.9%,1.0%,-19.3%,13.2%
COc1cccc(CNc2ccc(F)c(Cl)c2)c1,23.9µM*,-1.1,-0.3%,-6.5%,-3.8%,10.7µM*,16.9µM*
O=c1ccc2cc(O[C@@H]3O[C@@H](CO)[C@H](O)[C@@H](O)[C@@H]3O)c(O)cc2o1,0.0%,-0.3,-18.9%,?,i,/,/
O=C(Cc1ccc(Cl)cc1)N/N=C/c1cccc(O)c1,9.53µM*,0.0,/,-14.9%,-7.8%,10.7µM*,12µM*
Cc1nc(SCc2ccc(O)c([N+](=O)[O-])c2)c([N+](=O)[O-])[nH]1,?,0.5,1.5%,4.8%,-7.3%,6.1%,-2.0%
COc1cccc(/C=C/c2nc3ccccc3c(=O)n2-c2ccc(Cl)cc2)c1OC,/,/,/,0.0%,/,/,/
Fc1ccc([C@@H]2CCNC[C@H]2COc2ccc3c(c2)OCO3)cc1,0.1%,0.1,-6.1%,?,7.2%,/,/
Cc1ccc(C)c(OCCCC(=O)Nc2ccc(N3CCOCC3)cc2)c1,?,/,/,?,/,16.4%,-5.4%
COc1ccc(-c2csc(NS(=O)(=O)c3ccc([N+](=O)[O-])cc3)n2)cc1,?,-2.1,-22.8%[46.1 µM],?,-6.4%,-32.6%,?
CS(=O)(=O)N1CCN(Cc2ccc([N+](=O)[O-])cc2)CC1,?,0.6,9.6%,2.6%,0.1%,?,?
O=C1CC(c2ccc(C(F)(F)F)cc2)c2c(c3ccccc3oc2=O)O1 (stereo not drawn),/,/,/,-0.1%,/,/,/
COc1ccc(/C=C/C(=O)Nc2ccccc2C(=O)O)cc1,?,-36.0*,0.6%,?,11.6%,-30.9%,?
Cn1c(SCC(=O)O)nnc1-c1ccc(NC(=O)c2ccc(Cl)c(Cl)c2)cc1,?,-2.6,-1.0%,-4.9%,16.2%,23.9µM*,?
O=C1Nc2cc(Cl)c(Cl)cc2N(O)N1c1ccc(Cl)c(Cl)c1,13.5µM*,-1.9,3.2%,?,12.0%,10.6%,-14.5%
Cc1nc(SCc2ccc(Cl)c(Cl)c2)n[nH]1,21.3µM*,-1.4,/,1.5%,1.0%,12µM*,?
O=c1c2ccccc2sn1-c1ccccc1,4.78µM*,0.0,0.3%,?,2.4%,?,7.57µM*
O=C(Nc1ccc(F)cc1)N1Cc2ccccc2-n2nncc2C1,/,-2.2,/,/,/,/,/
O=[N+]([O-])c1cc([As](=O)(O)c2ccc(O)c([N+](=O)[O-])c2)ccc1O,8.4%,2.7,-1.0%,-0.7%,-1.5%,/,/
COc1ccc(-n2nnnc2C(c2cccc3ccccc23)N2CCC3(CC2)C(=O)NCN3c2ccccc2)cc1 (stereo not drawn),/,1.3,/,/,/,/,/
CCN1C(=O)CC(=O)N(CC)C1=S,/,1.5,/,/,/,/,/
N#CC1c2ccccc2-n2nncc2CN1C(=O)CCc1ccccc1 (stereo not drawn),/,-1.0,-2.2%,/,6.0%,/,/
O=C(O)Cc1sc(-c2ccccc2Cl)nc1-c1ccccc1,?,-1.1,4.0%,?,7.5%,0.1%,12.4%
C/C(C/C(C)=C1/SC(=S)NC1=O)=C1\SC(=S)NC1=O,?,-1.7,-2.0%,?,-5.6%,-29.4%,?
SMILES,Tb PFK inh-1,CCT chaperon mod,TCR act,Chronic BCR inh,ASM inhibitor,TbPFK ATP,Tb PFK inh-2
Cc1c(NS(=O)(=O)c2ccccc2)ccc([N+](=O)[O-])c1Cl,/,1.5,1.9%,/,-5.9%,/,/
CN1OC[C@@H]2CN[C@H](c3ccc(Br)cc3)C[C@@H]21,/,-2.1,/,/,/,/,/
Cc1cc(/C=C2\C(=O)NC(=O)N(c3ccc(F)cc3)C2=O)c(C)n1-c1cccc(C(=O)O)c1,28.1%,-2.5,7.1%,13.9%,-1.7%,/,/
CC1CN1P(=S)(c1ccccc1)N1CC1C (stereo not drawn),/,-0.5,-1.3%,/,1.4%,/,/
CCOC(=O)[C@]12Cc3ccc4ccccc4c3[C@H]1N(Cc1ccccc1)C(=O)c1ccccc12,/,1.2,/,/,/,/,/
Cc1ccc(-n2c(/C=C/c3cccc4ccccc34)nc3ccccc3c2=O)cc1,/,/,/,-1.2%,/,/,/
CC(=O)NC1=NC(=O)/C(=C/c2cc(C)n(-c3cccc(C(=O)O)c3)c2C)S1,?,-2.7,1.8%,-1.5%,0.7%,?,?
O=C(O)c1cc(O)c2c(c1)[C@H]([C@H]1c3cc(C(=O)O)cc(O)c3C(=O)c3c(O[C@@H]4O[C@H](CO)[C@@H](O)[C@H](O)[C@H]4O)cccc31)c1cccc(OC3O[C@H](CO)[C@@H](O)[C@H](O)[C@H]3O)c1C2=O (stereo partly drawn),?,-0.1,9.9%,5.1%,?,?,4.78µM*
CC(C)[C@@H]1NC(=O)c2cc([N+](=O)[O-])cc(I)c2NCCCC[C@@H](C(=O)NC(CC(=O)O)C(N)=O)NC(=O)[C@H](CO)NC1=O (stereo partly drawn),?,/,/,-1.7%,/,/,/
CCOC(=O)CNC(=O)N1Cc2ccccc2-n2nncc2C1,/,-1.1,/,/,/,/,/
CC(C(Sc1ccccc1N)c1ccccc1)[N+](=O)[O-] (stereo not drawn),23.9µM*,-1.0,2.8%,-12.5%,-0.8%,?,?
O=C(/C=C/c1ccccc1)Nc1cccc(S(=O)(=O)Nc2ccccc2F)c1,6.75µM*,-1.3,-1.4%[46.1 µM],?,-12.2%,4.26µM*,6.01µM*
c1ccc2oc(-c3ccc4c(c3)CNCc3cnnn3-4)cc2c1,/,-0.4,/,/,/,/,/
Cc1cccc(C(=O)OCC(=O)c2ccc(CC(=O)N3CCOCC3)s2)c1C,?,1.4,-7.1%,?,0.8%,?,-17.4%
COc1cc(C=NNC(=O)c2ccc(NS(=O)(=O)c3cccs3)cc2)cc(Br)c1O,?,-2.6,-14.0%[46.1 µM],?,-11.5%,-25.3%,?
